Active and inactive are the calls of the source. The calls were made as follows: active = hit-call score of the fitted dose curve at least 0.9, where 1 is the maximum; inactive = score below 0.9.

The source of these data is PubChem BioAssay (EPA / NIEHS).

Read-out in one test: Cytochrome P450 4A22 (Homo sapiens) (UniProt Q5TCH4)
Kind of test: LTEA_HepaRG_CYP4A22: Life Technologies and Expression Analysis (LTEA) Assay for Cytochrome P450 4A22 (CYP4A22) using HepaRG (AID 2283495). Particulars: mRNA level, 48 h; actives raise or lower the signal. In a few lines: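 HepaRG, 48 h post-plating -> serum-free induction medium; dosed 48 h, duplicate, 8 conc. (100 uM top, half-log), 0.5% DMSO. Readout: CYP4A22 mRNA by qRT-PCR, ACTB/GAPDH/POLR2A normalization; gain/loss fit relative to DMSO.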
Take `Cc1ccccc1O`: the molecule was classed as inactive.
For the molecule `CCOCCOC(C)=O`, the result was inactive.
Turning to `CCCCCCCCCc1ccc(O)cc1`, the half-maximal activity concentration (AC50) is 31.9 µM (active).
`Oc1ccc(Cl)cc1Cl`: the call was inactive.
For `C1CC2OC2CC1C1CO1` (stereo not given), the result was inactive.
Take `O=C(NC(=O)c1c(F)cccc1F)Nc1cc(Cl)c(OC(F)(F)C(F)F)c(Cl)c1`: the outcome was inactive.
With `COS(=O)(=O)OC`, the molecule was called inactive.
Take `CCC(=O)O[C@H]1CC[C@H]2[C@@H]3CCC4=CC(=O)CC[C@]4(C)[C@H]3CC[C@]12C`: the AC50 was 0.308 µM (active).

Read-out in another test: Cytochrome P450 7A1 (Homo sapiens) (UniProt P22680)
Kind of test: LTEA_HepaRG_CYP7A1: Life Technologies and Expression Analysis (LTEA) Assay for Cytochrome P450 7A1 (CYP7A1) using HepaRG (AID 2283496). Conditions: mRNA level, 48 h; actives raise or lower the signal. The essentials: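 Using 0.5% DMSO as vehicle and baseline, chemicals were tested in duplicate over an 8-point range from 100 uM on HepaRG cells for 48 h; qRT-PCR signals were normalised to ACTB, GAPDH and POLR2A.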
In the case of `CC(C)(O)C(=O)Nc1ccc([N+](=O)[O-])c(C(F)(F)F)c1`, the molecule was classed as inactive.
Still for that read-out and setting: the same measure for `CCC(C)(CC)c1cc(NC(=O)c2c(OC)cccc2OC)on1`: “inactive”; for `Cc1ccccc1O`: “inactive”; for `CN(C)CCO`: “inactive”.
As to `Cc1ccccc1CO[C@@H]1C[C@@]2(C(C)C)CC[C@]1(C)O2`, the molecule was classed as inactive.
On to `Cc1cc(-c2ccc(N)c(C)c2)ccc1N`, for which the concentration at half-maximal activity (AC50) was 9.92 µM (active).
For the molecule `c1cc2ccc3cccc4ccc(c1)c2c34`, the call was inactive.
Take `Oc1c(Cl)c(Cl)c(Cl)c(Cl)c1Cl`: the AC50 was 3.88 µM (active).
For the molecule `O=NN(c1ccccc1)c1ccccc1`, the result was inactive.
On to `Clc1ccc(C(c2ccccc2Cl)C(Cl)(Cl)Cl)cc1` (stereo not given), for which the AC50 is 15.3 µM (active).
For the molecule `NS(=O)(=O)C(F)(F)C(F)(F)C(F)(F)C(F)(F)C(F)(F)C(F)(F)C(F)(F)C(F)(F)F`, the half-maximal activity concentration (AC50) was 8.86 µM (active).
Turning to `O=S(=O)(O)C(F)(F)C(F)(F)C(F)(F)C(F)(F)F`, the outcome was inactive.
`Nc1ccc(-c2ccc(N)cc2)cc1`: the concentration at half-maximal activity (AC50) was 1.44 µM (active).
Regarding `C=CC(N)=O`, the result was inactive.
As to `CCOCCOC(C)=O`, the result was inactive.
Consider `O=C(O)C(F)(F)C(F)(F)C(F)(F)C(F)(F)C(F)(F)C(F)(F)C(F)(F)C(F)(F)F`, for which the AC50 is 86.7 µM (active).
`CCCCCCCCCc1ccc(O)cc1`: the call was inactive.
Regarding `CO/C=C(/C(=O)OC)c1ccccc1COc1cccc(C(F)(F)F)n1`, the half-maximal activity concentration (AC50) is 8.85 µM (active).
With `ClC1=C(Cl)[C@]2(Cl)[C@@H]3[C@@H]4C[C@@H]([C@H]5O[C@@H]45)[C@@H]3[C@@]1(Cl)C2(Cl)Cl`, the AC50 is 0.0248 µM (active).
With `Cc1ccccc1[N+](=O)[O-]`, the outcome was inactive.
Take `Oc1ccc(Cl)cc1Cl`: the call was inactive.
For `Clc1ccc(C(Cl)(Cl)Cl)cc1`, the molecule was classed as inactive.
For the molecule `C=CC(=O)NCNC(=O)C=C`, the outcome was inactive.
Regarding `C1CC2OC2CC1C1CO1` (stereo not given), the call was inactive.
Turning to `O=C(NC(=O)c1c(F)cccc1F)Nc1cc(Cl)c(OC(F)(F)C(F)F)c(Cl)c1`, the AC50 is 13.6 µM (active).
`O=C(NC(=O)c1cc(F)c(F)cc1Cl)Nc1cc(F)ccc1N1CCC(C(=O)O)CC1`: the AC50 is 6.6 µM (active).
As to `ClC(Cl)=C(c1ccc(Cl)cc1)c1ccc(Cl)cc1`, the molecule was called inactive.
Regarding `CCC(C)(c1ccc(O)cc1)c1ccc(O)cc1`, the AC50 is 50 µM (active).
Take `COS(=O)(=O)OC`: the molecule was called inactive.
On to `N#Cc1ccc(N(CC(N)=O)CC(F)(F)F)cc1C(F)(F)F`, for which the AC50 is 0.622 µM (active).
Take `CCC(=O)O[C@H]1CC[C@H]2[C@@H]3CCC4=CC(=O)CC[C@]4(C)[C@H]3CC[C@]12C`: the half-maximal activity concentration (AC50) was 13.1 µM (active).
As for `CCCCCCCCOC(=O)c1ccccc1C(=O)OCCCCCCCC`, the outcome was inactive.
